# According to PubChem BioAssay (NCATS):
# Inconclusive results are not listed. Entries that show only a call come without a potency. Calls of active or inactive are those of the source. Unless noted, the call rests on the fitted dose curve; in most records, active means well fitted curve in the direction sought with a large enough effect; inconclusive means small, poorly fitted or top-dose-only effect, or another doubt; inactive means no such curve, though single readings can be large; an effect the other way counts as inactive or inconclusive.
# Tests used:
# [1] = biological target: Cytochrome P450 1A2 (Homo sapiens) (UniProt P05177); test: p450-cyp1a2 (AID 410; calls by dose curve; further: potency means the concentration at half of the fitted maximal effect)
# Sequence of Cytochrome P450 1A2 (Homo sapiens) (P05177 whole entry, looked up): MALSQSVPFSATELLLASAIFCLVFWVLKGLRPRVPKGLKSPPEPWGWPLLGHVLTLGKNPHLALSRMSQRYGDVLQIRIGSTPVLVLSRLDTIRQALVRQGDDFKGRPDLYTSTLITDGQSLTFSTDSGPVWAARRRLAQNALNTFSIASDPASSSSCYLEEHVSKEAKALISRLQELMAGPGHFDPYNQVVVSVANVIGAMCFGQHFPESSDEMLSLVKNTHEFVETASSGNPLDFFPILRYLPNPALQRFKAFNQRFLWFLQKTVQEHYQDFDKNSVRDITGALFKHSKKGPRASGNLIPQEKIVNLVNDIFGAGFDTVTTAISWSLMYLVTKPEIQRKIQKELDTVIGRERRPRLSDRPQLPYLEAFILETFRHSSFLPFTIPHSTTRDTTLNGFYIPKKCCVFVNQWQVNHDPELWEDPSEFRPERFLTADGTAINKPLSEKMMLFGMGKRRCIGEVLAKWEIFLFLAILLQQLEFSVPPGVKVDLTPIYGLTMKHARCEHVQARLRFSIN
# How it was run: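 Read-out is luminescence from luciferin produced by CYP1A2 demethylation of Luciferin-ME (100uM, at Km). Detection reagent stopped the 60 min NADPH-dependent reaction; signals were normalized to 57 uM furafylline.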
# [2] = biological target: Glucocorticoid receptor (Homo sapiens) (UniProt P04150); test: GR-GFP Redistribution (AID 450;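 active means compounds whose dose series gives a full or clear partial fitted curve of increased nuclear translocation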; further: potency means the concentration at half of the fitted maximal effect); details: U2OS GR-GFP nuclear translocation, laser cytometry, 2 h
# Sequence of Glucocorticoid receptor (Homo sapiens) (P04150 whole entry, looked up, the tested form may be a part): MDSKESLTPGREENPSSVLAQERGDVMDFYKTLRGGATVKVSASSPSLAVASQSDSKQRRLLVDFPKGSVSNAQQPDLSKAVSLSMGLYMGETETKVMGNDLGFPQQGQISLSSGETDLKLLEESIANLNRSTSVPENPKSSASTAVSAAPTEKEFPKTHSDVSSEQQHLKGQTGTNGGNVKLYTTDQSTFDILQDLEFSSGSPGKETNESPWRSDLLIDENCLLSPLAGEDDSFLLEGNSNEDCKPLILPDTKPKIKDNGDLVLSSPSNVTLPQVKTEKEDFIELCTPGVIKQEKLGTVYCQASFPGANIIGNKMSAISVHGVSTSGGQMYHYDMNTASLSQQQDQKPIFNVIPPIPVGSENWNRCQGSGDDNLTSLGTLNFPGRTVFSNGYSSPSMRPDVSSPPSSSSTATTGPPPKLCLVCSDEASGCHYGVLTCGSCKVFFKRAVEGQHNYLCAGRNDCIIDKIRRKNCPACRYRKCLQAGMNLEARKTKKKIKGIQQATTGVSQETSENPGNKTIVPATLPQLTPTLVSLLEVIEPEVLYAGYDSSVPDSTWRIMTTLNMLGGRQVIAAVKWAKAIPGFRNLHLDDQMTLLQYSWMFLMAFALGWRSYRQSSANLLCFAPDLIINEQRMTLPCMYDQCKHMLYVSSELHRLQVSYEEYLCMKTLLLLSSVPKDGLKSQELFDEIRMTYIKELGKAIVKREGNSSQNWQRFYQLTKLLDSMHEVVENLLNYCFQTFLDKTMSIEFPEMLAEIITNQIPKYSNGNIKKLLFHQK
# [3] = biological target: Glucocorticoid receptor (Homo sapiens) (UniProt P04150); test: GR-EFC Redistribution (AID 451; calls by dose curve; further: potency means the concentration at half of the fitted maximal effect); details: CHO-K1 GR-EFC translocation, beta-gal luminescence, 2 h
# How it was run: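 CHO-K1 cells expressing nuclear EA and GR-ED fragments of b-gal; compounds titrated up to 46 uM final, 2 h at 37 C. GR nuclear translocation read as complemented b-gal luminescence after 1 h RT detection.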
# [4] = biological target: Mitogen-activated protein kinase 10 (Mus musculus) (UniProt Q61831); test: JNK3 AlphaScreen Assay (AID 530; active means well fitted curve in either direction with a large enough effect, not every such curve was filed as active;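 further: kinase came from lysate of stimulated human HepG2 cells; potency means the concentration at half of the fitted maximal effect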)
# How it was run: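 HepG2 lysate (IL-1b/TNFa pre-activated) + biotin-GST-cJun 1-79 + anti-pSer73 cJun; cpd titration, 15 min RT; ATP 10 uM start; Tris pH 7.6, MgCl2, DTT, vanadate; beads in EDTA buffer; AlphaScreen.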
# [5] = biological target: Cytochrome P450 2C9 (Homo sapiens) (UniProt P11712); test: qHTS Assay for Inhibitors and Substrates of Cytochrome P450 2C9 (AID 883); further: nearly all actives have a fitted effect of over 60% in size
# Sequence of Cytochrome P450 2C9 (Homo sapiens) (P11712 whole entry, looked up): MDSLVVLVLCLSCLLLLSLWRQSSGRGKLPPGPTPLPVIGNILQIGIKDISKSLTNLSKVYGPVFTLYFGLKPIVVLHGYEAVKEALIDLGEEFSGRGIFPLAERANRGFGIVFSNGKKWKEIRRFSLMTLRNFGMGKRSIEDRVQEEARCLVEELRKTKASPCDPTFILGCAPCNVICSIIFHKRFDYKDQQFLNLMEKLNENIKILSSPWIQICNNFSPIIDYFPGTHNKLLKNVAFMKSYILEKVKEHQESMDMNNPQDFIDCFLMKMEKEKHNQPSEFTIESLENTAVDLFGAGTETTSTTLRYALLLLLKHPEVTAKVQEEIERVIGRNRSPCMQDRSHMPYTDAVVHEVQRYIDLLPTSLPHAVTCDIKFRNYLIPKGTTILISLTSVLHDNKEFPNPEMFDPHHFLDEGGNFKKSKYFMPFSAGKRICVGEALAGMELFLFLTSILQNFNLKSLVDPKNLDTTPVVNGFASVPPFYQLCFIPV
# How it was run: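 10nM CYP2C9 + 100uM Luciferin-H (=KM), 25mM KPO4; cpd 10 min 37C; NADPH regen, 60 min 37C; stop/detect with P450 Glo-Buffer 20 min; luminescence. Norm. to 57uM sulphaphenazole as full inhibition.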
# [6] = biological target: Cytochrome P450 2D6 (Homo sapiens) (UniProt P10635); test: qHTS Assay for Inhibitors and Substrates of Cytochrome P450 2D6 (AID 891);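 further: luciferin methyl ether substrate demethylated by CYP2D6 with NADPH regeneration; nearly all actives have a fitted effect of over 60% in size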
# Sequence of Cytochrome P450 2D6 (Homo sapiens) (P10635 whole entry, looked up): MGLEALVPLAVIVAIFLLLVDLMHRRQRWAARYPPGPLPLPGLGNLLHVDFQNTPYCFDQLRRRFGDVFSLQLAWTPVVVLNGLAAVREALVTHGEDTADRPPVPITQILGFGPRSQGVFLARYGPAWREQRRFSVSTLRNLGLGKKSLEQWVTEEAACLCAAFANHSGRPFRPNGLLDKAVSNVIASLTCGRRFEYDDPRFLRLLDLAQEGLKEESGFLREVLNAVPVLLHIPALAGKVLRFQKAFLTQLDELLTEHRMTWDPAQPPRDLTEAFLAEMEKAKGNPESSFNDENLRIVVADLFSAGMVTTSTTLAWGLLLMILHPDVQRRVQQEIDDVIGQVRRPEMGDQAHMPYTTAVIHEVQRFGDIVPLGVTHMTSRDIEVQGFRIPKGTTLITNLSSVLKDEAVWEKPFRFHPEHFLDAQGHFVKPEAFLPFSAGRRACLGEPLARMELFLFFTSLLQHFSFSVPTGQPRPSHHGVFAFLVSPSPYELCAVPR
# How it was run: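 Luminescent read-out of luciferin formed by 5 nM human CYP2D6 demethylating 30 uM Luciferin-ME EGE (Km level) over 60 min at room temperature after NADPH regeneration addition. Data normalized to full inhibition by 1.43 uM quinidine.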
# [7] = biological target: Cytochrome P450 2C19 (Homo sapiens) (UniProt P33261); test: qHTS Assay for Inhibitors and Substrates of Cytochrome P450 2C19 (AID 899); further: nearly all actives have a fitted effect of over 60% in size
# Sequence of Cytochrome P450 2C19 (Homo sapiens) (P33261 whole entry, looked up): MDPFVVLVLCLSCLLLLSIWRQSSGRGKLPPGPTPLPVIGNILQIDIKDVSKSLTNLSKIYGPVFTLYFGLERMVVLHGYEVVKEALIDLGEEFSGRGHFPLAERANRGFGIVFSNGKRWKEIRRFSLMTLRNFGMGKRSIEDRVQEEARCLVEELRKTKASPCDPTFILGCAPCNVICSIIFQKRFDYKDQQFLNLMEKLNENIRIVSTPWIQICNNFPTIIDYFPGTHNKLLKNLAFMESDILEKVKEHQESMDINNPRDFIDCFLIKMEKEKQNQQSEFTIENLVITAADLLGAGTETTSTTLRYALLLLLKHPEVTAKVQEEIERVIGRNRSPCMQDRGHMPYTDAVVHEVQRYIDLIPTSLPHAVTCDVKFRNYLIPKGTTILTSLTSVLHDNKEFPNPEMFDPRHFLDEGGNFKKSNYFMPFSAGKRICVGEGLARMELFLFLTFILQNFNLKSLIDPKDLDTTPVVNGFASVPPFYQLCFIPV
# How it was run: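 Luminescent read-out of luciferin formed from Luciferin-H EGE (10uM, equal to KM). Enzyme 5nM in 50mM KPO4; compound added, 10 min at 37C, then NADPH regenerating system for 60 min at 37C. Full inhibition defined by 57uM ketoconazole.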
# [8] = Viability counterscreen for agonist of constitutive androstane receptor (CAR) against the NCATS DSHEA and TCM libraries (AID 1794838)
# How it was run: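 In agonist mode, PK11195 is added at 0.75 uM final to HepG2-CYP2B6-hCAR cells dosed with test substances. Cultures incubate 24 h at 37C before a protease-based fluorogenic viability readout.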
# [9] = biological target: Nuclear receptor subfamily 1 group I member 3 (Homo sapiens) (UniProt Q14994); test: Primary qHTS for agonist of constitutive androstane receptor (CAR) against the NCATS DSHEA and TCM libraries (AID 1794839); further: potency means the concentration at half of the fitted maximal effect
# Sequence of Nuclear receptor subfamily 1 group I member 3 (Homo sapiens) (Q14994 whole entry, looked up): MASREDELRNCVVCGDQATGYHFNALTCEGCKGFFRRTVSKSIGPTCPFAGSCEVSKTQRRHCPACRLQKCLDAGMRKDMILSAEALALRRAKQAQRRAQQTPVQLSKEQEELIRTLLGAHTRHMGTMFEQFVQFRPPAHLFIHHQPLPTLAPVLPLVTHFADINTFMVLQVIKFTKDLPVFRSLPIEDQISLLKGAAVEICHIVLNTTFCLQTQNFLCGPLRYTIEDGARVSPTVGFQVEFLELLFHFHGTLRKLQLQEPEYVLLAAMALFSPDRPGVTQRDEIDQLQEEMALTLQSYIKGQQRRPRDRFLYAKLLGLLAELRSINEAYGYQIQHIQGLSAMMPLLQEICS
# How it was run: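 Cells stably carrying hCAR and a CYP2B6 reporter (HepG2 background) are seeded and allowed 5 h to adhere. Substances at multiple concentrations are added alongside 0.75 µM PK11195, and luciferase signal is measured after 24 h.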
# [10] = HepG2 viability counterscreen (readout 2: ATP content) against the NCATS DSHEA and TCM libraries (AID 1794840);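 further: HepG2 cells exposed to substances for about 24 h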
# How it was run: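 Cytotoxicity was assessed in HepG2 cells plated at 1,000 cells/well and exposed for about 24 hours to a concentration series. Protease activity and ATP content were measured sequentially in each well.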
# [11] = biological target: Cytochrome P450 3A4 (Homo sapiens) (UniProt P08684); test: qHTS for inhibitors of CYP3A4 against the NCATS DSHEA and TCM libraries (AID 1919971);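 further: inhibition lowers luminescence from luciferin made by CYP3A4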
# Sequence of Cytochrome P450 3A4 (Homo sapiens) (P08684 whole entry, looked up, canonical isoform): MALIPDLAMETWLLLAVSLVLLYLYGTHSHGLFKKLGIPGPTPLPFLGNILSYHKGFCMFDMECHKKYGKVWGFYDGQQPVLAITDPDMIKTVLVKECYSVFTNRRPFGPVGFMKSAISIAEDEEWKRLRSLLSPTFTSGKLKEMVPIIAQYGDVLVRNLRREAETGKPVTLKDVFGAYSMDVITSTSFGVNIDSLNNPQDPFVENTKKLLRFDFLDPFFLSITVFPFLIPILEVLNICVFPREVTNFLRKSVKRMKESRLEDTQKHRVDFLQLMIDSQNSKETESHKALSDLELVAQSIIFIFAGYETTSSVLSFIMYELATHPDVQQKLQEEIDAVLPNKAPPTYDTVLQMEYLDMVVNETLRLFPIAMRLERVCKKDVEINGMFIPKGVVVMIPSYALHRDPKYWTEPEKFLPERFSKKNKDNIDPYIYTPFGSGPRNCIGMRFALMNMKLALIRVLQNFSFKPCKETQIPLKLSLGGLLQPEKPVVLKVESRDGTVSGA
# How it was run: (§1)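 Isoform-specific enzyme and substrate levels; enzyme-free wells as background. Reaction: 1x NADPH regenerating system, 30-45 min, room temperature, shielded from light; luminescent detection reagent added, 30 min.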
# [12] = biological target: Cytochrome P450 2D6 (Homo sapiens) (UniProt P10635); test: qHTS for inhibitors of CYP2D6 against the NCATS DSHEA and TCM libraries (AID 1919972)
# How it was run: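 qHTS, concentration–response format with most substances from 19.5 nM. CYP2D6 + pro-luciferin substrate, 15 min with compound, then 1x NADPH regen, 30–45 min RT dark. Glo detection 30 min, luminescence. Quinidine control.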
# [13] = biological target: Cytochrome P450 2C9 (Homo sapiens) (UniProt P11712); test: qHTS for inhibitors of CYP2C9 against the NCATS DSHEA and TCM libraries (AID 1919973); further: potency means the concentration at half of the fitted maximal effect
# How it was run: as §1
# [14] = KB-3-1 P-gp reporter qHTS against the NCATS DSHEA and TCM libraries (AID 1919975)
# How it was run: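 72 h exposure of KB-3-1 cells (DMEM, 10% FBS) to DSHEA/TCM samples, concentration-response; cell viability measured as CellTiter-Glo luminescence after 30 min at room temperature.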
# [15] = biological target: Cytochrome P450 1A2 (Homo sapiens) (UniProt P05177); test: qHTS for inhibitors of CYPIA2 against the NCATS DSHEA and TCM libraries (AID 1919976); further: potency means the concentration at half of the fitted maximal effect
# How it was run: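 Furafylline served as the plate control. Compounds met CYP1A2 and pro-luciferin substrate 15 min before NADPH regeneration solution (1x) was added; after 30-45 min at RT, P450-Glo reagent was added for 30 min and luminescence was measured.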
# [16] = qHTS Counterscreen for compound interference against the NCATS DSHEA and TCM libraries (AID 1919978); details: firefly luciferase detection reagent interference, luminescence
# How it was run: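 Read-out is luminescence after 30 min at RT with luciferin detection reagent. Before that, compounds (19.5 nM to 39.8 uM final) sat 15 min at RT with 1 uM D-luciferin or 100 mM potassium phosphate buffer. PTC124 served as intraplate control.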
# [17] = Dual reporter qHTS for agonist of Pregnane X Receptor (hPXR) against the NCATS DSHEA and TCM libraries: Fluorescence readout (AID 1920058)
# How it was run: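 In this qHTS counter-read, reporter-bearing HepG2 cells in charcoal-stripped serum received substances for approximately 24 h before viability was assessed fluorometrically with CellTiter-Fluor.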
# [18] = biological target: Nuclear receptor subfamily 1 group I member 2 (Homo sapiens) (UniProt O75469); test: Dual reporter qHTS for agonist of Pregnane X Receptor (hPXR) against the NCATS DSHEA and TCM libraries: Luminescence readout (AID 1920059)
# Sequence of Nuclear receptor subfamily 1 group I member 2 (Homo sapiens) (O75469 whole entry, looked up): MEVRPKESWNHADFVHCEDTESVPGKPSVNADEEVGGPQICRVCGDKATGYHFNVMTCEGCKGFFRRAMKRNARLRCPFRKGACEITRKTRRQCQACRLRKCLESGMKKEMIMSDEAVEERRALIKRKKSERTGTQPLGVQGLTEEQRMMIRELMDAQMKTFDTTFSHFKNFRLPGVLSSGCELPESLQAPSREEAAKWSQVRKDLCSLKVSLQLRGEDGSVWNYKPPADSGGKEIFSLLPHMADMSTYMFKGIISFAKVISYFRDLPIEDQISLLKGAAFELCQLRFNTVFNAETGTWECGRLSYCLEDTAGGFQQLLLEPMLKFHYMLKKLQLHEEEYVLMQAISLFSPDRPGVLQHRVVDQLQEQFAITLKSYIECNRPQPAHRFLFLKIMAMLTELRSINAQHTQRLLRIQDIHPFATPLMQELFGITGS
# How it was run: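 hPXR-Luc HepG2 cells, 2000/well in 5% charcoal-stripped FBS medium, attached 5 h, then exposed 24 h at 37C to compounds. Viability by CellTiter-Fluor, then luciferase luminescence with ONE-Glo.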
# [19] = biological target: Nuclear receptor subfamily 1 group I member 2 (Homo sapiens) (UniProt O75469); test: Dual reporter qHTS for antagonist of Pregnane X Receptor (hPXR) against the NCATS DSHEA and TCM libraries: Luminescence Readout (AID 1920060)
# How it was run: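 Rifampicin-stimulated (2 uM final) hPXR-luciferase HepG2 cells were treated for 24 h with DSNP/TCM substances. Viability came from CellTiter-Fluor fluorescence, reporter activity from ONE-Glo luminescence.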
compound,measurement,setting,value
O=c1cc(-c2ccc(O)c(O)c2)oc2cc(O[C@@H]3O[C@@H](CO)[C@@H](O)[C@@H](O)[C@H]3O)cc(O)c12,Potency,[1],39.8 µM (active)
same,Potency,[2],> 46 µM (inactive)
same,Potency,[3],> 46 µM (inactive)
same,Potency,[4],7.94 µM (active)
same,Potency,[5],inactive
same,Potency,[6],inactive
same,Potency,[7],inactive
same,outcome,[8],inactive
same,Potency,[9],28.2 µM (active)
same,outcome,[10],inactive
same,Potency,[11],inactive
same,Potency,[12],inactive
same,Potency,[13],3.98 µM (active)
same,outcome,[14],inactive
same,Potency,[15],3.98 µM (active)
same,max response,[16],0.762% (inactive)
same,outcome,[17],inactive
same,Potency,[18],inactive
same,outcome,[19],inactive
